Here are results for 40 compounds from PubChem BioAssay (NCI).

About 83,000 compounds went through this panel and 20% of them were active in at least one assay; those are over-represented in the sample as a whole.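 Activity criterion: percent growth below 10, measured after cells in 96-well plates were exposed to a single compound concentration for 48 hours.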 Values without a mark were called inactive. Calls of active or inactive are those of the source.

The assay has as its system NCI-H23 lung. Nature of the assay: NCI-60 one-dose screen, 48 h (100 = growth as untreated, 0 = no growth, -100 = all killed). As to conditions: 10 µM. Here is the method:
Growth inhibition of the NCI-H23 human Non-Small Cell Lung tumor cell line is measured as a screen for anti-cancer activity. Cells are grown in 96 well plates and exposed to the test compound for 48 hours. Compounds are tested at a single concentration, which is 10^-5 M for most compounds. The reported endpoint is percent growth (GI% or GIPRCNT), where numbers from 0 - 100% represent growth inhibition, and numbers from -100% - 0 represent cell death. For example, a value of 40 represents 60% growth inhibition. A value of 0 means no net growth occurred over the course of the experiment. A value of -40 indicates 40% of cells at the beginning of the experiment died by the end of the experiment. A value of -100 means all cells are dead at the end of the experiment.
NCI-60 Human Tumor Cell Lines Screen was performed using the standard one-dose NCI protocol, which is described in more detail at https://dtp.cancer.gov/discovery_development/nci-60/default.htm.
Compounds with GIPRCNT values below 10 were considered active. Activity score was based on GIPRCNT using the following formula: […]
Score is 0 for GIPRCNT values of 100 or above, 50 for GIPRCNT values of 0, and 100 for GIPRCNT values of -100.
As to `Cc1ccc(NCC(=O)Nn2c(COc3ccccc3)nc3ccccc3c2=O)cc1`, the growth was 67.8%.
The value for `COc1ccc2[nH]c(=O)c(CSc3ccc(Nc4nccc(-c5ccc(Cl)cc5)n4)cc3)cc2c1` was 83.9%.
`COc1ccc2[nH]cc(/C=N/Nc3ccc(Br)cn3)c2c1`: the growth is 36.6%.
Regarding `C=C1CCC2C3(C)COC(c4ccccc4F)OC3CCC2(C)C1C/C=C1/C(=O)OCC1O` (stereo not given), the growth was -38.8% (active).
Consider `CN1CCN(Cc2ccc(C(=O)Nc3cccc(Nc4ccc5cc(O)ccc5n4)c3)cc2C(F)(F)F)CC1`, for which the growth was -66% (active).
Regarding `O=C(c1ccc(Cl)cc1)C1[C@H](c2ccc(Br)cc2)[C@@H](c2ccccc2)NC12C(=O)Nc1ccc(Cl)cc12` (stereo not given in full), the growth is -83.6% (active).
On to `COc1cc(/C=C/C(=O)c2ccc(S(=O)(=O)NCCNc3nc(Nc4ccc(F)cc4)nc(N(C)C)n3)cc2)cc(OC)c1OC`, for which the growth was 13.7%.
As to `O=c1[nH][nH]c(Nc2ccccc2)c1N=Nc1ccc(F)cc1`, the growth is 102%.
As for `CN1CCN(c2ccc(Nc3nc(N4CCN(S(=O)(=O)c5ccc(F)cc5)CC4)c4sccc4n3)cc2)CC1`, the growth is -64.4% (active).
The value for `COc1ccc(CN2[C@@H](C(=O)NCc3ccc(C(=O)NO)cc3)Cc3c([nH]c4ccccc34)[C@@H]2C2CC2)cc1` was 21.3%; that for `CC1(C)CC[C@]2(C(=O)O)CC[C@]3(C)C(=CC[C@@H]4[C@@]5(C)C/C(=C/c6ccncc6)[C@H](O)C(C)(C)[C@@H]5CC[C@]43C)[C@@H]2C1` was 37.6%; that for `COc1ccc(N(C)c2cc(C#N)nc3ccccc23)cc1/C=C/C(=O)NO` was -83.4% (active).
The value for `CC1(C)CC[C@]2(C(=O)Nc3ccccc3)CC[C@]3(C)C(=CC[C@@H]4[C@@]5(C)CC[C@H](N)C(C)(C)[C@@H]5CC[C@]43C)[C@H]2C1` was 68.8%; that for `CCCn1c(=O)c2[nH]c(-c3ccc(OCc4nc5ccc(C)cc5[nH]4)cc3)nc2n(CCC)c1=O` was 25.3%; that for `Cc1ccc(CSc2nc(Cl)c(C#N)c(-c3ccc(F)cc3)n2)cc1` was 87.8%.
For the compound `N#Cc1ccc(-c2nn(-c3ccc(C(=O)O)cc3)cc2CNc2ccc(Cl)cc2)cc1`, the growth was 73.3%.
Take `C[C@H]1[C@H](C)CC[C@]2(COC(=O)CCC(=O)NCC#CCN3CCNCC3)CC[C@]3(C)C(=CC[C@@H]4[C@@]5(C)CCCNC(C)(C)[C@@H]5CC[C@]43C)[C@H]12`: the growth is 44.1%.
The value for `Cc1ccc(C(C)C)cc1NC(=O)c1ccccc1O` was 11.8%; that for `Cc1ccc(-c2cc(-c3cc4ccccc4nc3Cl)[nH]c(=S)n2)cc1` was 71.5%.
The value for `CC1=C2C(=C[C@@](C)(CO)[C@@H]2O)/C(=N\N)[C@](C)(O)C12CC2` was -77.8% (active); that for `CC(=C(c1ccc(OCCN2CCCCC2)cc1)c1ccc(OCCN2CCCCC2)cc1)c1ccccc1` was 47.2%; that for `CCCS(=O)(=O)c1oc(-c2ccc(F)cc2)nc1S(=O)(=O)c1ccc(F)cc1` was -42.1% (active).
As for `O=c1[nH]c2ccccc2cc1CSc1ccc(Nc2nccc(-c3ccc4c(c3)OCO4)n2)cc1`, the growth was 86.1%.
With `COc1ccc(/C=C/C(=O)c2ccc(N3CCN(C)CC3)cc2)c(C(F)(F)F)c1`, the growth is 28.2%.
On to `CCCCCCCCCCCCCCCCCCCC(=O)NCCc1c[nH]c2ccc(O)cc12`, for which the growth was 103%.
Regarding `COc1ccc(/C(C)=N/N=C2C(=O)N(C)c3ccc(Br)cc32)cc1S(N)(=O)=O`, the growth is 64.1%.
On to `COc1cc2c3c(n(CCCN4CCOCC4)c(=O)c2cc1OC)-c1nc2c(cc1C3=O)OCO2`, for which the growth was 4.12% (active).
Consider `O=C(Nc1ccccc1)Nc1nc2ccccc2s1`, for which the growth is 78.5%.
The value for `CC(=O)C1=C(C)NC(SCC(=O)Nc2ccc(S(=O)(=O)Nc3cc(C)on3)cc2)=NC1c1ccccc1` (stereo not given) was 102%; that for `COc1ccc2nc(Nc3cccc(NC(=O)c4ccc(CN5CCN(C)CC5)c(C(F)(F)F)c4)c3)ccc2c1` was -94.9% (active); that for `O=C(CNc1nc(-c2ccccc2)cs1)Nc1ccc([N+](=O)[O-])cc1` was -6.85% (active).
As for `O=C(NCCCCC(c1ccc(F)cc1)c1ccc(F)cc1)NCCCc1cccnc1`, the growth is 24%.
Regarding `O=C1Nc2ccc(Cl)cc2/C1=C/c1ccc(OCc2ccccn2)cc1`, the growth was 62.2%.
With `O=C(CNc1nc(-c2ccccc2)cs1)Nc1cccc(Cl)c1`, the growth is 28.4%.
As for `O=C1NC(=NC23CC4CC(CC(C4)C2)C3)N/C1=C\c1ccc2ncccc2n1`, the growth was -53.7% (active).
As for `COc1ccc(C(=O)/C=C/c2cc(C(F)(F)F)cc(C(F)(F)F)c2)cc1S(N)(=O)=O`, the growth is -86.1% (active).
On to `COc1ccsc1/C=N/NC(=O)c1[nH]c2ccc(Br)cc2c1-c1ccccc1`, for which the growth is 9.07% (active).
`Brc1ccc(/C=C/c2n(Cc3ccc4ccccc4c3)c3ccccc3[n+]2Cc2ccc3ccccc3c2)cc1`: the growth is -81.9% (active).
Take `Cc1ccc(/C(CSc2nnc(-c3c[nH]c4ccccc34)n2-c2ccccc2)=N/O)cc1`: the growth was 53.3%.
Regarding `CC1(C)CC[C@]23CC[C@]4(C)[C@H](CC[C@@H]5[C@@]6(C)CC[C@H](N)C(C)(C)[C@@H]6CC[C@]54C)[C@H]2[C@H]1OC3=O`, the growth was -94.7% (active).
